Mac1 fbg enh – enhancers of CD11b/CD18 adhesion to fibrinogen, primary screen, K562 cells, luminescence; Integrin beta-2 (Homo sapiens) + Integrin alpha-M (Homo sapiens), P05107+P11215; ATPlite luminescence; activation, % at 10 µM; 93,000 tested, 0.07% active; AID 1499, 2009;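 active = 10 µM primary screen giving 50% or more activity, confirmed by 40% or more on retest at that dose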
FAK inh – FAK kinase inhibitors, primary screen, biochemical | Focal adhesion kinase 1 (Homo sapiens), Q05397 | biochemical FAK kinase activity assay | inhibition, %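 (tested at 7 µM)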 | 97,000 tested, 0.84% active; in the data active = inhibition above about 19%;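 also: 0% = DMSO and 100% = reference compound high control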
hDAT+cocaine – changed hDAT dopamine uptake under cocaine IC80, either direction, primary screen, cocaine antagonist project, cell-based, LLC-PK1 hDAT, [14C]-dopamine uptake, MLSMR; 110,000 tested, 1.3% active; LLC-PK1 hDAT cells, [14C]-dopamine uptake with cocaine IC80; actives deviate in either direction; AID 449768, 2010; B-score at 10 µM;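 active = Z score or B-score, a plate-position-corrected score, falls beyond the plate's 99.7% confidence bounds, in either direction; inactive = both scores lie inside the 99.7% bounds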;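 also: scored against the spread of the other compound wells on the same plate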
CD11b adhes inh – inhibitors of CD11b/CD18 adhesion to fibrinogen, primary screen, K562 cells, luminescence; ATPlite luminescence; Mn2+ added to activate the integrin; 93,000 tested, 0.54% active; inhibition, % at 10 µM;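 active = primary inhibition of 50% or more at 10 µM, then 40% or more on retest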
D1 allo mod – D1 CRE-luciferase signal change, two-sided – cell-based, HEK293 D1, dopamine EC30, D1 allosteric modulator project, primary screen. 58,000 tested, 5.9% active. D(1A) dopamine receptor (Homo sapiens), P21728. dopamine EC30 potentiation; actives deviate in either direction. B-score at 10 µM;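 active = luminescence count or its row- and column-corrected plate score outside the 99.7% band of the plate's sample wells, on either side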
Target sequence (P21728 whole entry, looked up): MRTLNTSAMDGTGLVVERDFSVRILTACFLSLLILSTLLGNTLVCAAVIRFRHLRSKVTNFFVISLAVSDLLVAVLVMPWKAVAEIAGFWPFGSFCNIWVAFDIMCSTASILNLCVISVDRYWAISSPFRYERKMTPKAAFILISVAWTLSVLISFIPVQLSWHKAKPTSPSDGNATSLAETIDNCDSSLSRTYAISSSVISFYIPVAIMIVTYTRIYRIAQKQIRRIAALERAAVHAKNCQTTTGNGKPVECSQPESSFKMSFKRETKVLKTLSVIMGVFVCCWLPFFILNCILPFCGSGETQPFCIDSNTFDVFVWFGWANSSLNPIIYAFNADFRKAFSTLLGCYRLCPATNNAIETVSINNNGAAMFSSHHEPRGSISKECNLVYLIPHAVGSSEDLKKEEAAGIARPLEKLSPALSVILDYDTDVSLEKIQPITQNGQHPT
PTK2B oligo ant – antagonists of Pyk2 self-association, primary screen, Q293 cells, FERM NanoBiT luminescence, HTS | Protein-tyrosine kinase 2-beta (Homo sapiens), Q14289 | hits give low values | z-score (the deposit names both 25 µM and 10 µM) | 99,000 tested, 0.83% active | AID 1347419, 2020;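 active = Z-score of -3 or lower, scaled per plate to the spread of control and sample wells; inactive = z-score above -3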;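 also: negative z-score means lost luminescence so less FERM oligomerization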
D1 mod confirm – D1 receptor positive allosteric modulators, retest, confirmation, cell-based, HEK293 D1, CRE-luciferase, duplicate | shares compounds with D1 allo mod | dopamine EC30 potentiation; hits give high values | luminescence at 10 µM | 2,200 tested, 88% active | AID 642, 2007;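 active = luminescence in either of two replicates above the same-plate mean plus 3 SD of the low-dose dopamine control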
D1 ag no DA – D1 receptor agonism without dopamine, confirmation, mechanism study for D1 allosteric modulator project, cell-based, HEK293 D1, CRE-luciferase, secondary assay 1. shares compounds with D1 allo mod. luminescence, no dopamine; hits give high values. luminescence at 10 µM. 1,900 tested, 0.8% active. AID 646, 2007; in the data active = luminescence above about 3900
Isoprot counter – alters isoproterenol CRE-luciferase response in HEK293 cells. shares compounds with D1 allo mod. HEK293 D1 CRE-luciferase, isoproterenol EC30 counter-screen. calls only at 10 µM. 2,200 tested, 63% active;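 active = luminescence in either replicate above plate mean of wells with a partly effective reference agonist dose plus 3 SD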;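 also: isoproterenol raises cAMP through native beta-adrenoceptor Gs so signal bypasses D1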
Starred values were filed as active, the others as inactive; i = inactive; x = no result shown; + = active, no number. Shown is part of a subset that was picked to be rich in hits.

SMILES	Mac1 fbg enh	FAK inh	hDAT+cocaine	CD11b adhes inh	D1 allo mod	PTK2B oligo ant	D1 mod confirm	D1 ag no DA	Isoprot counter
COc1ccc(-c2nnc3sc(C4CCCCC4)nn23)cc1OC	1.1	1.2	1.62	-0.6	15.4*	-1.42	20172*	x	+
COc1ccc(-c2noc(COc3ccc4ccccc4c3Br)n2)cc1OC	x	-3.1	1.75	x	3.74*	0.76	8636*	1540	i
CC(C)Cc1nc(N2CCN(C(=O)c3ccco3)CC2)c(C#N)c2c1CCC2	4.2	-0.3	1.17	5.9	7.53*	0.24	12548*	1660	+
CC(=O)N1CCN(c2nc(CC(C)C)c3c(c2C#N)CCC3)CC1	-5.8	-1.6	0.752	12.3	17.6*	-0.1	22940*	1688	+
CCC(=O)Nc1ccc2c(c1)OCCO2	x	-4.7	0.777	x	x	0.36	x	x	x
CCCn1c(=O)c2ccccc2n2c(SCCOc3ccccc3)nnc12	0.8	x	0.78	-5.2	4.72*	0.59	10356*	x	i
CC(C)Cn1c(-c2cccs2)nc2nc3ccccc3nc21	-1.7	4.3	0.443	7.7	4.73*	-1.88	10104*	1776	i
Cc1ccc(N=Nc2c(N)[nH]n3c(=O)c4c(nc23)CCCC4)cc1	x	-5.9	x	x	x	x	x	x	x
CCCn1c(SCC(=O)Nc2sc(C)c(C)c2C(=O)OCC)nc2c1c(=O)n(C)c(=O)n2C	-5.8	1.8	0.304	-2.9	6.46*	-0.22	8860*	1644	i
CCCCS(=O)CC(O)COCC (configuration not stated)	-0.1	0.0	-0.354	-8.6	x	0.02	x	x	x
CCC(=O)Nc1cc2c(cc1C(=O)CC)OCCO2	-1.3	0.5	-2.52	-10.8	13.6*	0.01	12916*	1684	+
COc1c2occc2cc2ccc(=O)oc12	-0.6	2.7	0.332	-34.8	12.6*	x	26928*	1736	+
NS(=O)(=O)c1ccc(CCNC(=O)C2CCCCN2S(=O)(=O)c2ccccc2)cc1 (configuration not stated)	-0.5	1.8	-0.12	-12.4	3.49*	1.16	5988	1656	i
CCCCNC(=S)N(Cc1c(C)noc1C)c1ccccc1	9.2	x	x	5.1	x	x	x	x	x
CSC1=C(C#N)C2(CCCC2)C(C#N)=C(N)N1	-0.3	-3.1	-0.359	11.8	0.229	x	x	x	x
Cc1cc(C)n(-c2nc(NCc3cccnc3)c3c4c(sc3n2)COC(C)(C)C4)n1	0.3	7.6	1.15	-11.9	3.01*	-0.29	14976*	1540	+
FC(F)(F)c1nnc2ccc(N3CCCCCC3)nn12	-1.9	9.8	0.194	8.4	3.46*	-0.49	8220*	1432	+
CCOC(=O)c1oc2ccccc2c1NC(=O)c1ccccc1OC	x	-1.0	0.877	x	4.47*	-1.1	11400*	1632	+
COc1ccccc1NC1=C(N2CCCCC2)C(=O)c2ccccc2C1=O	2.4	x	x	-6.9	x	x	x	x	x
COC(=O)c1c(NC(=O)CN2CCN(C(=O)c3ccco3)CC2)c2c(C)cccc2n1C	-1.5	-5.8	-0.784	-27.7	-0.605	1.51	x	x	x
Clc1ccccc1-c1nnc2sc(-c3cccs3)nn12	1.6	x	1.22	-22.8	10.7*	-0.8	14324*	1788	+
COc1ccccc1NC(=O)N1CCC(c2nnc(SCC(N)=O)n2C)CC1	-0.2	10.8	-0.157	10.7	x	1.54	x	x	x
N#CCCCCn1c(-c2cncs2)nc2ccccc21	0.6	1.6	0.574	16.2	4.73*	-0.45	17344*	1684	+
COc1ccc(C2=NOC(C(=O)Nc3ccc(C(C)=O)cc3)C2)cc1OC (configuration not stated)	x	-8.1	1.78	x	4.97*	0.22	8288*	x	+
N#Cc1c(-c2ccco2)cc(-c2ccccn2)nc1N	3.1	11.3	0.428	23.3	6.5*	1.07	12544*	1548	+
SMILES	Mac1 fbg enh	FAK inh	hDAT+cocaine	CD11b adhes inh	D1 allo mod	PTK2B oligo ant	D1 mod confirm	D1 ag no DA	Isoprot counter
CN(C)c1nc(C(N)=O)nc(N2CCOCC2)n1	-2.7	0.0	0.0594	-29.0	x	0.3	x	x	x
COc1ccc(NC(=O)CSc2nnc(CCC(=O)Nc3ccc(C)c(Cl)c3)n2C)cc1	4.3	1.5	-0.0155	1.1	x	2.36	x	x	x
O=C(CC1SC(=NC2CCCCC2)NC1=O)Nc1ccccc1 (configuration not stated)	x	0.8	0.238	x	2.59*	-0.55	6104*	1644	i
CCOc1cc(C)c(S(=O)(=O)Nc2ccc(Cl)cn2)cc1C	-1.2	2.7	-0.0707	-11.8	0.261	1.26	x	x	x
CCOC(=O)c1sc(NC(=O)CSc2nncs2)c(C(=O)OCC)c1C	-3.9	-0.2	-0.597	1.2	3.96*	-0.66	6908*	1576	i
COc1ccc(-c2cc(C(=O)NCc3cccnc3)no2)cc1OC	-3.9	-0.5	0.16	-6.8	4.22*	1.08	9080*	x	i
CC12CCC(C(=O)N3CCN(c4ccccc4)CC3)(CC1=O)C2(C)C (configuration not stated)	-1.6	4.0	-1.1	-3.4	0.635	x	x	x	x
CCC(=O)Nc1cccc(C(=O)c2ccccc2)c1	-6.2	-0.1	0.412	4.4	-0.115	-0.33	x	x	x
Cc1ccc(CN(C(=O)Cn2nnc3ccccc32)C(C(=O)NCc2ccco2)c2cccs2)cc1 (configuration not stated)	0.0	4.7	-0.393	1.4	0.454	-1.94	x	x	x
Nc1nonc1C(=O)NCCNCc1ccccc1OCc1ccccc1F	-0.6	-2.0	-0.0217	17.9	-2.25	0.71	x	x	x
COc1ccc(OC)c(C2=NOC(C(=O)Nc3cccc(C(C)=O)c3)C2)c1 (configuration not stated)	1.5	-5.8	0.287	0.5	3.71*	0.25	9256*	1624	i
COC(=O)c1ccc(-c2sc3nc(N4CCOCC4)c4c(c3c2N)CCCC4)o1	48.6	2.5	0.0258	5.9	-0.106	x	x	x	x
CC(C)C(=O)NCCc1nc(-c2ccc(Cl)cc2)no1	x	x	0.00202	x	x	x	x	x	x
CCOc1cc(-c2noc(-c3cccnc3)n2)ccc1OC	3.3	-1.7	0.302	-13.0	19.2*	0.26	21224*	x	+
CC1CCCN(C(=O)c2cc(F)c(F)cc2Cl)C1 (configuration not stated)	3.1	-0.3	0.349	-11.7	-0.0953	0.06	x	x	x
